24 compounds from PubChem BioAssay (Tox21) can be followed below.

Molecules are shown by their SMILES. Records with an inconclusive call do not appear. Values without a mark were called inactive. Active and inactive are the calls of the source. Calls come from the whole dose curve; as a rule, active = well fitted curve in the direction sought with a large enough effect in the repeat runs; inconclusive = weak or mixed curves; inactive = no such curve, though single readings can be large; an effect the other way counts as inactive or inconclusive.

Assay [1] has as its target Nuclear receptor subfamily 1 group I member 2 (Homo sapiens) (UniProt O75469). Nature of the assay: Human pregnane X receptor (PXR) small molecule agonists, qHTS assay (AID 1346982). Note: nearly all actives have a fitted effect of over 35% in size. Note: potency is the fitted concentration of half-maximal effect. The gist of the method:
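Tox21 qHTS; PXR-Luc HepG2; compounds pinned from DMSO; 24 hr, 37 C; ONE-Glo luciferase detection, 30 min room temperature.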
(qHTS replaces the single test concentration by a dilution series.)

The target in assay [2] is Nuclear receptor subfamily 1 group I member 2 (Rattus norvegicus) (UniProt Q9R1A7). Nature of the assay: Rat pregnane X receptor (rPXR) activation by small molecules, qHTS assay (AID 1346983). Note: nearly all actives have a fitted effect of over 20% in size. The following applies: rPXR luciferase reporter cells, One-Glo luminescence, 24 h; max activation: active compounds read high. The gist of the method:
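Luminescent readout (One-Glo luciferase, 30 min room temperature) followed 24 hr compound treatment at 37 C of rPXR cells plated 2,000 per well and preincubated 5hr; qHTS format with compounds delivered in DMSO.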

The target of assay [3] is Nuclear receptor subfamily 1 group I member 2 (Homo sapiens) (UniProt O75469). Nature of the assay: CYP3A4 induction through human pregnane X receptor (PXR) by small molecules, qHTS assay (AID 1346984). Note: nearly all actives have a fitted effect of over 40% in size. The gist of the method:
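Cells (DPX-2; HepG2 with PXR element plus CYP3A4-promoter luciferase) settled 5hr, then were treated 24hr at 37C. A 3hr, 3uM-final Luciferin-IPA step preceded luminescence measurement with One-Glo.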

Assay [4] has the same target. Nature of the assay: Human pregnane X receptor (PXR) activation by small molecules, qHTS assay (AID 1346985). Note: nearly all actives have a fitted effect of over 40% in size. The gist of the method:
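DPX-2 cells (HepG2 co-transfected with a PXR response element and a CYP3A4-promoter luciferase construct) were seeded at 2,000 per well, rested 5 hr at 37C, then exposed to DMSO-dissolved compounds for 24 hr. Activation was read as luciferase luminescence.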

Assay [5] deals with Cytochrome P450 2D6 (Homo sapiens) (UniProt P10635). Nature of the assay: Cytochrome P450 Family 2 Subfamily D Member 6 (CYP2D6) small molecule antagonists: luciferase reporter qHTS assay (AID 1671196). For activity change, negative = inhibition: series mostly up to about 120 µM. Note: nearly all actives have a fitted effect of over 50% in size. Note: potency is the fitted concentration of half-maximal effect. The method in brief:
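Room-temperature luminescent CYP2D6 activity assay: compound preincubated 10 min with enzyme–substrate mix, NADPH-initiated reaction 1 h, detection reagent 20 min before reading.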

For assay [6], the target named is Cytochrome P450 2C19 (Homo sapiens) (UniProt P33261). Nature of the assay: Cytochrome P450 Family 2 Subfamily C Member 19 (CYP2C19) small molecule antagonists: luciferase reporter qHTS assay (AID 1671197). For activity change, negative = inhibition: series mostly up to about 120 µM. Note: nearly all actives have a fitted effect of over 65% in size. Note: potency is the fitted concentration of half-maximal effect. The method in brief:
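Luminescent readout of CYP2C19 activity: luciferin product detected 20 min after adding detection reagent. Before that, compound and enzyme-substrate mix preincubated 10 min at room temperature; NADPH-regenerating system started a 1 h, 37C reaction. Ketoconazole as positive control.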

Assay [7] deals with Cytochrome P450 2C9 (Homo sapiens) (UniProt P11712). Nature of the assay: Cytochrome P450 Family 2 Subfamily C Member 9 (CYP2C9) small molecule antagonists: luciferase reporter qHTS assay (AID 1671198). For activity change, negative = inhibition: series mostly up to about 120 µM. Note: nearly all actives have a fitted effect of over 50% in size. Note: potency is the fitted concentration of half-maximal effect. The method in brief:
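Enzyme-substrate mix preincubated with compound 10 min at room temperature; reaction started with NADPH regeneration solution, 1 h 37C. Luminescent luciferin product read after 20 min detection reagent.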
For orientation: A reporter such as luciferase makes a cellular process visible.

The target in assay [8] is Cytochrome P450 1A2 (Homo sapiens) (UniProt P05177). Nature of the assay: Cytochrome P450 Family 1 Subfamily A Member 2 (CYP1A2) small molecule antagonists: luciferase reporter qHTS assay (AID 1671199). For activity change, negative = inhibition: series mostly up to about 120 µM. Note: nearly all actives have a fitted effect of over 50% in size. Note: potency is the fitted concentration of half-maximal effect. The gist of the method: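 Room-temperature CYP1A2 reaction with proluciferin substrate: compounds added from DMSO, 10 min preincubation, NADPH regeneration for 1 h. Luciferin detection reagent then added; luminescence recorded as RLU.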

For assay [9], the target named is Voltage-gated inwardly rectifying potassium channel KCNH2 (Homo sapiens) (UniProt Q12809). Nature of the assay: Human Ether-a-go-go-Related Gene (hERG) channel small molecule antagonists: fluorescence cell-based qHTS assay (AID 1671200).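 For activity change, negative = inhibition: hERG-expressing U2OS cells given a thallium stimulus after FluxOR II dye loading; series mostly up to about 77 µM.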 Note: nearly all actives have a fitted effect of over 50% in size. Note: potency is the fitted concentration of half-maximal effect. The gist of the method:
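First, 1000 cells per well are seeded and cultured overnight at 37 C. Next, FluxOR II dye is loaded for 1 h at room temperature, protected from light. After 10 more minutes, stimulus is added and fluorescence is read.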
On the technique in general: hERG is a cardiac potassium channel; its block is linked to QT prolongation.

Assay [10] deals with Cytochrome P450 3A4 (Homo sapiens) (UniProt P08684). Nature of the assay: Cytochrome P450 Family 3 Subfamily A Member 4 (CYP3A4) small molecule antagonists: luciferase reporter qHTS assay (AID 1671201). The gist of the method:
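Enzyme and proluciferin substrate are mixed with test chemicals for 10 min, then NADPH regeneration system drives turnover for 1 h at room temperature. A detection reagent halts the reaction; luminescence after 20 min gives relative activity.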
% is set by controls: 0 for no effect and ±100 for the full control effect.

Sequence of Cytochrome P450 2C9 (Homo sapiens) (P11712 whole entry, looked up): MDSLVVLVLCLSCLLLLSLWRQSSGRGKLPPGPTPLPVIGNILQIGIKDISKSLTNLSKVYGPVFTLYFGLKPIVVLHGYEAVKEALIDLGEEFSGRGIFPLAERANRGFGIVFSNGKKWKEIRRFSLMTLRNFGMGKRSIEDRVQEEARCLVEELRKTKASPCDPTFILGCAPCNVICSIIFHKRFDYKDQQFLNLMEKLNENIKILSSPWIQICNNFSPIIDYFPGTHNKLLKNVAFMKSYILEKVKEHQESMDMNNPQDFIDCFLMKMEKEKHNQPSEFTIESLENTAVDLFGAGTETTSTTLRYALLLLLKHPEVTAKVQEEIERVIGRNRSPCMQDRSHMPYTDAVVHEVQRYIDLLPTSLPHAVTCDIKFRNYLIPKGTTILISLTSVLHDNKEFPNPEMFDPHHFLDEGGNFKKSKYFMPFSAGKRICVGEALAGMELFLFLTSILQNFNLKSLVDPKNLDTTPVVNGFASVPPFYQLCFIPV
Sequence of Cytochrome P450 1A2 (Homo sapiens) (P05177 whole entry, looked up): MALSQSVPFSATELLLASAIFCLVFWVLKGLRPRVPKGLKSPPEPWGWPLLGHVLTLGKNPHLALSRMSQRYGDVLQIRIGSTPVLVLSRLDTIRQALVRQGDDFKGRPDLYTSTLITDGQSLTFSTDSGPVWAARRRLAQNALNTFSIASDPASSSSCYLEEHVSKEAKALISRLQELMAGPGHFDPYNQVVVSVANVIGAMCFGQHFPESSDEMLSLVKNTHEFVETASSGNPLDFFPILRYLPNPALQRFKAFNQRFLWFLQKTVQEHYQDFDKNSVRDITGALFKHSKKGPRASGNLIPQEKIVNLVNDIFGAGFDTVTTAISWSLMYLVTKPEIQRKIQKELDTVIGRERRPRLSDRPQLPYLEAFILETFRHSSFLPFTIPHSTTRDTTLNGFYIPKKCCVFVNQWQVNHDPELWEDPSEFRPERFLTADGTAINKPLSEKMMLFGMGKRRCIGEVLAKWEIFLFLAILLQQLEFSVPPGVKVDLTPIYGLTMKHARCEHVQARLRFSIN
Sequence of Voltage-gated inwardly rectifying potassium channel KCNH2 (Homo sapiens) (Q12809 whole entry, looked up): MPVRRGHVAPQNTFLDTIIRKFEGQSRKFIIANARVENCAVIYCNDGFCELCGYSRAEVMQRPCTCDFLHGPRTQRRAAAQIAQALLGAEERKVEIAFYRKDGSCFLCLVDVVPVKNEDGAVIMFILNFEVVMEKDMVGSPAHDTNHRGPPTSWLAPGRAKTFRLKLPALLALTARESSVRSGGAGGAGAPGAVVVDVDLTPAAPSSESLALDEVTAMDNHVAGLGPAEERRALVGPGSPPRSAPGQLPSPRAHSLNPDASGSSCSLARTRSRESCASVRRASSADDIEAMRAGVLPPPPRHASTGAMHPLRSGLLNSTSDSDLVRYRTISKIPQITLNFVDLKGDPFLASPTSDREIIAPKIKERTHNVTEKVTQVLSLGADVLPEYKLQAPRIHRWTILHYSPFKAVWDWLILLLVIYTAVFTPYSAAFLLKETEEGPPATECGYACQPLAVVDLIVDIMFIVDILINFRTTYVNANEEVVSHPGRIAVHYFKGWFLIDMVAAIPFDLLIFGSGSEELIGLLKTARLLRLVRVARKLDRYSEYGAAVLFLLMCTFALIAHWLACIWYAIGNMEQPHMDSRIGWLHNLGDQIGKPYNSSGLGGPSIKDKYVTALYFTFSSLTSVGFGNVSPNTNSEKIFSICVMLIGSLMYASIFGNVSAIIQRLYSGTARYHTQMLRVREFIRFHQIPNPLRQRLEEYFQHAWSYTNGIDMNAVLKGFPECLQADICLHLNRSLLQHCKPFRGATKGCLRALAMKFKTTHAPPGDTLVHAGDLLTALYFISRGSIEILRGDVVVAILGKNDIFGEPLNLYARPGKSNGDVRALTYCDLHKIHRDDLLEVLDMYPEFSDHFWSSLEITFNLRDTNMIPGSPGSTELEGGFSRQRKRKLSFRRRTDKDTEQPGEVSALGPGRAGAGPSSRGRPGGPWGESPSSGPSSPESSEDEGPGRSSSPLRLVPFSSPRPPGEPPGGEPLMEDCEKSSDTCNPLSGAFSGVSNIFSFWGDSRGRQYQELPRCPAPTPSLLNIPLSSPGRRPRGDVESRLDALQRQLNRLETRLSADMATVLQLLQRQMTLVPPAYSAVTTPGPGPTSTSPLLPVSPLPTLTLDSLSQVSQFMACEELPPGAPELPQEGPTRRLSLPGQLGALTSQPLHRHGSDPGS
Sequence of Cytochrome P450 2C19 (Homo sapiens) (P33261 whole entry, looked up): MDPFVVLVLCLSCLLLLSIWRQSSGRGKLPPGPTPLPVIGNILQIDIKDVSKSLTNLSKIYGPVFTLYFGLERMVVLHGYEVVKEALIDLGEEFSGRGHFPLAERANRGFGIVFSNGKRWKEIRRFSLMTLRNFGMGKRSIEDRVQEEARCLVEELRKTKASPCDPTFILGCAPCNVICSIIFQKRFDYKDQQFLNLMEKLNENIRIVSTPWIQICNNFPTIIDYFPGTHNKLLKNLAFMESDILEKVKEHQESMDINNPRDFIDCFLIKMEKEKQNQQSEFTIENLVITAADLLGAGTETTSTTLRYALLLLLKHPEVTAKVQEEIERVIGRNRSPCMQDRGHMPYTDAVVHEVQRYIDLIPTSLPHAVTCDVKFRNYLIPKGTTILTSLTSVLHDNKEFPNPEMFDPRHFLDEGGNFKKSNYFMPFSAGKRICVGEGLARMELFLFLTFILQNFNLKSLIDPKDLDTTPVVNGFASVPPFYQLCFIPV
Sequence of Nuclear receptor subfamily 1 group I member 2 (Homo sapiens) (O75469 whole entry, looked up): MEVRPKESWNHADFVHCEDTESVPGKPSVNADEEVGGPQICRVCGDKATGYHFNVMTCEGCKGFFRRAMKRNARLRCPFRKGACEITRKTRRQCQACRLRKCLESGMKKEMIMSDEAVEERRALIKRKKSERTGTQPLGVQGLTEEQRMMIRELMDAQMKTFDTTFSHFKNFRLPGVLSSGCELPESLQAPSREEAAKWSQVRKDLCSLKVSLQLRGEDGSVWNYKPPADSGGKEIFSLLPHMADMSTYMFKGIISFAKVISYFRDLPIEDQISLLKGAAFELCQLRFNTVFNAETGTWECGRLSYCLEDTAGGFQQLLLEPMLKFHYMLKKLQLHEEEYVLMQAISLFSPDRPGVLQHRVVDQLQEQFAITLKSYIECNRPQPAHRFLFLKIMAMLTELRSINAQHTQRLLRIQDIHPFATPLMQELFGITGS
Sequence of Cytochrome P450 3A4 (Homo sapiens) (P08684 whole entry, looked up): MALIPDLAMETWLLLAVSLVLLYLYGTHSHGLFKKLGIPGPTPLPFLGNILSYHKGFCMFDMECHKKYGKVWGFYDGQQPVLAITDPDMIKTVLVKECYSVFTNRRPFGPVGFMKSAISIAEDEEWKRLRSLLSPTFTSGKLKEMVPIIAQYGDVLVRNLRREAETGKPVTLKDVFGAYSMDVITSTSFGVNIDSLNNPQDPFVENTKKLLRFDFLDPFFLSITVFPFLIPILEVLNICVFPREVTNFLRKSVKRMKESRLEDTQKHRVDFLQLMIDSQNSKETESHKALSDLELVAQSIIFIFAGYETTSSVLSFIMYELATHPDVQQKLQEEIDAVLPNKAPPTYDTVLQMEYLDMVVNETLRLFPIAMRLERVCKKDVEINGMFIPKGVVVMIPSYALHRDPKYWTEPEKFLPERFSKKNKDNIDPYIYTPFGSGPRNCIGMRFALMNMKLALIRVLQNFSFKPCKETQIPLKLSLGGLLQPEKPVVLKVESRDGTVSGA
Sequence of Cytochrome P450 2D6 (Homo sapiens) (P10635 whole entry, looked up): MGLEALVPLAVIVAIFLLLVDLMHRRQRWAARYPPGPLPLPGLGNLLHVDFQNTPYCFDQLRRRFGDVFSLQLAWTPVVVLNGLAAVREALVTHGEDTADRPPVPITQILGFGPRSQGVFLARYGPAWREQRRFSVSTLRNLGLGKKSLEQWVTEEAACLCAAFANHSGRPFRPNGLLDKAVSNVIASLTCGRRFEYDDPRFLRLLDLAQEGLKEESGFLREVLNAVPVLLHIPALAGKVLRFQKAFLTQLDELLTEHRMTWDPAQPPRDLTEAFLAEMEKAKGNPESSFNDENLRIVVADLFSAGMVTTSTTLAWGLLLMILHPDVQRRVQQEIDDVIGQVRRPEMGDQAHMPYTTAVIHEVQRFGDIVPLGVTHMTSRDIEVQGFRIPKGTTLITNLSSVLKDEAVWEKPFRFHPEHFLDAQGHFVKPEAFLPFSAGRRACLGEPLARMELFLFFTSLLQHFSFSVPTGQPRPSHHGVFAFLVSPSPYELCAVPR
Sequence of Nuclear receptor subfamily 1 group I member 2 (Rattus norvegicus) (Q9R1A7 whole entry, looked up): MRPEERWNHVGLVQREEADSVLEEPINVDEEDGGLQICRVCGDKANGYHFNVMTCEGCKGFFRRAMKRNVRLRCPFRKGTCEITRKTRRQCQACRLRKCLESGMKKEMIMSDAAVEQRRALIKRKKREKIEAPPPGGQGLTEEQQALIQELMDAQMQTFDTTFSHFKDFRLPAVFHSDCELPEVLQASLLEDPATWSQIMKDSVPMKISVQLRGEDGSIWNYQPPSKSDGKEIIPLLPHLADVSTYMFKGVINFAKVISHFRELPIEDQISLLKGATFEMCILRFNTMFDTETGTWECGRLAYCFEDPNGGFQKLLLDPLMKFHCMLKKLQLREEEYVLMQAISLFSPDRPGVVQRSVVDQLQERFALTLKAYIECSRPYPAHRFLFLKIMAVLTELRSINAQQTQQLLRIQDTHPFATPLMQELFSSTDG

With `O=C(O)/C=C/c1ccccc1`, the Potency result in [1], in [4], in assay [6], in assay [7], in assay [8] and in assay [9] was “inactive” each time. For the same compound, the Potency result in [10] was “inactive”. Besides, the max activation in assay [2] is -6.4%. Moreover, the compound was classed as inactive in assay [3]. Moreover, the Potency in [5] is 39.9 µM (active).
For the compound `NS(=O)(=O)c1ccc(Cl)c(S(N)(=O)=O)c1`, the Potency result in [1], in assay [4], in assay [7], in assay [8], in assay [9] and in [10] was “inactive” each time. For the same compound, the max activation in assay [2] is -3.93%. For the same compound, in [3], the compound was classed as inactive.
Regarding `NS(=O)(=O)c1cc2c(cc1Cl)NC(C(Cl)Cl)NS2(=O)=O` (stereo unspecified), the Potency result in assay [1], in assay [4], in assay [5], in assay [7], in [8] and in [9] was “inactive” throughout. Further, the Potency result in [10] was “inactive”. Moreover, in assay [2], the max activation was 3.75%. In addition, in assay [3], the outcome was inactive.
For the compound `O=C(Nc1cccc(C2=NCCN2)c1)Nc1cccc(C2=NCCN2)c1`, the activation in assay [1] was -0.413% [at 19 µM]. For the same compound, in assay [2], the max activation is -0.171%. Also, the outcome in assay [3] was inactive. Moreover, the Potency entry in [4] is “inactive”. Further, the Potency in assay [5] was 16.9 µM (active). Besides, the activity change, negative = inhibition in assay [6] was -6.53% [at 23.6 µM]; in [7], 0.456% [at 23.6 µM]; in assay [8] it was 12% [at 23.6 µM]; in assay [9], 4.21% [at 15.8 µM]; in assay [10], 41.3% [at 23.6 µM].
In the case of `Nc1ccc(S(=O)(=O)NC(=O)c2ccccc2)cc1`, the Potency result in assay [1], in assay [4], in assay [6], in assay [8], in assay [9] and in assay [10] was “inactive” throughout. In [2], the max activation was -3.91%. Moreover, the compound was classed as inactive in assay [3].
In the case of `CO[Si](CCCS)(OC)OC`, the Potency result in [1], in assay [5], in assay [6], in assay [7], in assay [8] and in [9] was “inactive” throughout.
With `CCCCOC(=O)[C@@H](C)Oc1ccc(Oc2ccc(C(F)(F)F)cn2)cc1`, the Potency result in assay [1] and in assay [5] was “inactive” throughout. In addition, the figures for the Potency in [6], in assay [7] and in assay [8] were 25.3 µM (active), 16 µM (active) and 20.1 µM (active), respectively.
For the compound `Cc1ccc(S(=O)(=O)NC(=O)NC2CCCCCCC2)cc1`, the Potency entry in [1], in [5], in assay [8] and in [10] was “inactive” throughout. Further, the max activation in assay [2] was -1.92%. Besides, in assay [3], the result was inactive. In assay [7], the Potency is 11 µM (active).
For the compound `Cn1c(=O)c2c(ncn2CC2OCCO2)n(C)c1=O`, the Potency result in assay [1], in [4], in assay [5], in assay [7], in assay [9] and in assay [10] was “inactive” throughout. Besides, the max activation in [2] is 6.17%. Also, the outcome in assay [3] was inactive.
For the compound `CN[C@@H]1[C@H](O)[C@H](NC)[C@H]2O[C@@]3(O)C(=O)C[C@@H](C)O[C@H]3O[C@@H]2[C@H]1O`, the Potency result in assay [1], in assay [4] and in assay [7] was “inactive” throughout. Further, in assay [2], the max activation is -0.189%. Further, the result in assay [3] was inactive.
As to `CNCc1ccccc1`, the Potency entry in [1], in assay [4], in [5], in assay [8], in [9] and in assay [10] was “inactive” each time. The max activation in assay [2] was -0.758%. The outcome in [3] was inactive.
`CCNC(=O)/C=C/c1cccc(Br)c1`: the figures for the Potency in assay [1] and in assay [8] were 26.6 µM (active) and 2.57 µM (active), respectively. Besides, in assay [2], the max activation is 11.4%. In addition, the call in assay [3] was inactive. The Potency entry in assay [4], in [5], in [7], in assay [9] and in assay [10] was “inactive” throughout.
Consider `Nc1ccc(/C=C/c2ccc(N)cc2S(=O)(=O)O)c(S(=O)(=O)O)c1`, for which the activation in [1] was -2.19% [at 0.349 µM]. Further, the max activation in assay [2] was -1.81%. Besides, in assay [3], the compound was called inactive. In addition, in assay [4], the Potency result is “inactive”. For the same compound, the activity change, negative = inhibition in assay [5] is -0.348% [at 0.435 µM]; in assay [6], 14.7% [at 0.435 µM]; in assay [7] it was 3.26% [at 0.435 µM]; in assay [8] it was 12.7% [at 0.435 µM]; in assay [9], 0.168% [at 0.29 µM]; in [10], 15.4% [at 0.435 µM].
Consider `Cc1oc(=O)oc1CN1CCN(c2cc3c(cc2F)c(=O)c(C(=O)O)c2n3C(C)S2)CC1` (stereo unspecified), for which the Potency result in assay [1], in [4], in [5], in assay [6], in [7] and in assay [8] was “inactive” in each case. The Potency entry in [9] and in assay [10] was “inactive” throughout. Moreover, the max activation in [2] is -2.98%. In addition, the result in assay [3] was inactive.
Turning to `O=C(/C=C/c1ccccc1)NCCO`, the Potency entry in assay [1], in assay [4], in assay [9] and in assay [10] was “inactive” throughout. For the same compound, the max activation in [2] is -0.885%. Besides, in assay [3], the outcome was inactive. Further, the values for the Potency in assay [6], in assay [7] and in [8] were 15.5 µM (active), 13.8 µM (active) and 11.5 µM (active), respectively.
On to `CC(=O)Nc1ncc([N+](=O)[O-])s1`, for which the Potency result in assay [1], in assay [4], in assay [5], in [6] and in assay [10] was “inactive” in each case. Also, the max activation in assay [2] was -3.65%. Besides, in assay [3], the outcome was inactive. In addition, the Potency in assay [8] is 15.5 µM (active).
As for `O=c1[nH]c(=O)c2ccccc2o1`, the Potency entry in assay [1], in assay [4], in assay [5], in [7], in [8] and in assay [9] was “inactive” in each case. The Potency entry in assay [10] is “inactive”. Moreover, in assay [2], the max activation was -5.11%. For the same compound, the compound was classed as inactive in assay [3].
Take `O=C(Oc1ccccc1C(=O)O)c1ccccc1O`: the Potency result in [1], in assay [4], in assay [5], in [8], in assay [9] and in [10] was “inactive” in each case. Besides, the max activation in assay [2] is -2.38%. In addition, the call in [3] was inactive.
Take `COCC(=O)Nc1c(I)c(C(=O)NCC(O)CO)c(I)c(C(=O)N(C)CC(O)CO)c1I` (stereo unspecified): the Potency entry in assay [1], in assay [6], in assay [7], in [8], in assay [9] and in assay [10] was “inactive” in each case. For the same compound, the max activation in assay [2] was -3.61%. Also, the outcome in assay [3] was inactive.
For the compound `NC(=O)C1(N2CCCCC2)CCN(CCCC(=O)c2ccc(F)cc2)CC1`, the Potency result in assay [1], in assay [4], in assay [6], in [7], in assay [8] and in assay [10] was “inactive” each time. Besides, the max activation in assay [2] is 0.444%. In assay [5], the Potency is 4.9 µM (active).
In the case of `CCCCCC1Nc2cc(C(F)(F)F)c(S(N)(=O)=O)cc2S(=O)(=O)N1` (stereo unspecified), the Potency result in assay [1], in assay [6] and in assay [8] was “inactive” in each case. In addition, the Potency in [5] was 13.8 µM (active); in assay [7], 1.55 µM (active); in [9], 23.9 µM (active).
Consider `CCOC(=O)OCC/C(SC(=O)OCC)=C(\C)N(C=O)Cc1cnc(C)nc1N`, for which the Potency entry in [1], in assay [6], in assay [7] and in assay [8] was “inactive” each time. Further, the Potency in [5] was 2.45 µM (active).
On to `NS(=O)(=O)c1cc2c(cc1Cl)NC(CC1CCCC1)NS2(=O)=O` (stereo unspecified), for which the Potency entry in assay [1], in assay [4], in [5], in [6], in [7] and in assay [9] was “inactive” in each case. In addition, the max activation in assay [2] was -1.01%. Also, the compound was classed as inactive in assay [3].
Turning to `CCC1Nc2cc(Cl)c(S(N)(=O)=O)cc2S(=O)(=O)N1` (stereo unspecified), the Potency result in assay [1], in assay [4], in assay [5], in assay [6], in [7] and in assay [8] was “inactive” throughout. In assay [10], the Potency entry is “inactive”. The max activation in assay [2] is -2.65%. In addition, the compound was called inactive in assay [3].
